These results are taken from PubChem BioAssay (NCI).

The nature of assay [1]: NCI Yeast Anticancer Drug Screen. Data for the rad50 strain (AID 155).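 Further: 0% = growth of vehicle-only cultures of the same strain.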 To be noted: S. cerevisiae rad50 strain growth inhibition; at 50.0 µM; stronger effect = higher value. The gist of the method: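 Relative growth inhibition (compound vs vehicle) was measured in yeast with a defined repair-gene alteration.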
Assay [2] is described as follows: NCI Yeast Anticancer Drug Screen. Data for the mec2-1 strain (AID 157). To be noted: S. cerevisiae mec2-1 strain, at 50.0 µM, stronger effect = higher value. The gist of the method: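 Yeast mec2-1 mutant treated with compound. Readout: growth inhibition vs vehicle controls.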
Assay [3] in a line: NCI Yeast Anticancer Drug Screen. Data for the sgs1 mgt1 strain (AID 161).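 Further: 0% = growth of cultures given vehicle only.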 As to conditions: S. cerevisiae sgs1 mgt1 strain, at 50.0 µM, stronger effect = higher value. In short, it runs like this: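 Test agents were incubated with a DNA-repair-mutant yeast strain. Growth was then read and compared against vehicle-treated controls.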
Assay [4] in a line: NCI Yeast Anticancer Drug Screen. Data for the cln2 rad14 strain (AID 165).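 Further: 0% = growth equal to vehicle treated cultures.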 To be noted: S. cerevisiae cln2 rad14 strain, at 50.0 µM, stronger effect = higher value. In short, it runs like this: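 cln2 rad14 yeast strain; compound exposure; growth inhibition read vs vehicle controls.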
A short description of assay [5]: NCI Yeast Anticancer Drug Screen. Data for the bub3 strain (AID 167). As to conditions: S. cerevisiae bub3 mutant strain, at 50.0 µM, stronger effect = higher value. The gist of the method:
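Screening used yeast with an engineered genetic alteration affecting cell cycle control. Compound-exposed cultures were compared with vehicle cultures, and reduced growth was taken as inhibition.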

Assay [6] is described as follows: NCI Yeast Anticancer Drug Screen. Data for the mlh1 rad18 strain (AID 175). As to conditions: S. cerevisiae mlh1 rad18 strain growth inhibition; at 50.0 µM; stronger effect = higher value. In short, it runs like this: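 Yeast w/ defined DNA-repair lesions; compound exposure; growth vs vehicle controls → % inhibition.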

Molecules are shown by their SMILES. Several values for one entry are separate records, joined by “and”; a condition that tells them apart may be missing. Equal entries are not always repeated. About 79,000 compounds went through this panel and 15% of them were active in at least one assay; those are over-represented in the sample as a whole. A number with no mark means an inactive call. Activity calls are given as the source filed them. No stated cut-off is given here; in the data, active means growth inhibition above about 70%; inactive means the rest.

For `c1ccc(C[n+]2ccc(-c3ccccc3)cc2)cc1`, the growth inhibition in assay [1] is -5.75%; in assay [2] it was 5.5%; in assay [3] it was -0.35%; in assay [4], -7.25%; in assay [5] it was -7.15%; in assay [6], -19.5%.
For `NC(Cc1cccc(F)c1)c1nn[nH]n1` (stereo not drawn), the growth inhibition in assay [1] is -7.6%; in assay [2] it was 2.35%; in assay [3], -0.1%; in assay [4], -22.8%; in assay [5] it was 1.65%; in assay [6], -0.7%.
For the compound `C[C@]12Cc3sc(N)nc3C[C@@H]1CC[C@@H]1[C@@H]2CC[C@@]2(C)[C@H]1CC[C@]2(C)O`, the growth inhibition in assay [1] is -21.5%; in assay [2], -18.4%; in assay [3] it was 11%; in assay [4], -32%; in assay [5], 25.6%; in assay [6], -4.95%.
In the case of `CCC[CH2][Sn]1([CH2]CCC)[O]C(=O)c2ccc(N)cc2[O]1`, the growth inhibition in assay [1] was 87.3% (active); in assay [2] it was 92.5% (active); in assay [3] it was 89.5% (active); in assay [4], 89.4% (active); in assay [5], 89.1% (active); in assay [6], 89.8% (active).
For `[Cl][Tl]`, the growth inhibition is -4.7% in assay [1]; 5.2% in assay [2]; 9.5% in assay [3]; -11.3% in assay [4]; -41% in assay [5]; -37.5% in assay [6].
Regarding `NC(=S)N=C(N)N`, the growth inhibition in assay [1] was 11.8%; in assay [2] it was -3.55%; in assay [3], -6.25%; in assay [4] it was -10.4%; in assay [5], 8.4%; in assay [6], 9.85%.
Regarding `NNC(=O)NC(=O)NN`, the growth inhibition in assay [1] is 1.25%; in assay [2] it was 5.4%; in assay [3], 4.6%; in assay [4], -8.95%; in assay [5], -0.15%; in assay [6] it was 9.6%.
Turning to `O=C(O)CCCNSc1ccccc1[N+](=O)[O-]`, the growth inhibition in assay [1] was 71.2% (active); in assay [2] it was 44.5%; in assay [3], 73% (active); in assay [4], 48.9%; in assay [5] it was 68.4%; in assay [6], 72% (active).
As to `[Co+2].[Co+2].[O-]CCCN=Cc1ccccc1[O-].[O-]CCCN=Cc1ccccc1[O-]`, the growth inhibition in assay [1] is 53.5%; in assay [2], 46%; in assay [3] it was 60.8%; in assay [4], -5.1%; in assay [5] it was 30.6%; in assay [6] it was 58.1%.
In the case of `CC(C)c1cccc(OC(=O)N(C)C=O)c1`, the growth inhibition in assay [1] is -8.1%; in assay [2], 12.7%; in assay [3], -12.8%; in assay [4], -46.4%; in assay [5] it was -21.4%; in assay [6] it was -1.5%.
Turning to `N#CCCCl`, the growth inhibition in assay [1] was -13.7%; in assay [2], -1.9%; in assay [3], 13.6%; in assay [4] it was -23.4%; in assay [5], -1.65%; in assay [6], -19.8%.
Take `CC(C)(C)c1ccc(O)cc1`: the growth inhibition in assay [1] is -21.1%; in assay [2], -29.8%; in assay [3], -18.8%; in assay [4], -9.5%; in assay [5], -1.45%; in assay [6], 8.85%.
As for `C1CCN2CC3CCCN4CCCC(C2C1)C34` (stereo not drawn), the growth inhibition in assay [1] is 5.5% and 7.1%; in assay [2], -21.9% and -1.05%; in assay [3] it was 7.3% and -16.1%; in assay [4] it was -0.35% and -0.5%; in assay [5] it was -11.9% and -6.6%; in assay [6] it was -96.5% and -85.2%.
